# Screens deposited in PubChem by Broad Institute.
# Hits are enriched below; roughly 2.2% of the tested compounds scored in any of these assays.
# EWS-Fli inh – EWS/Fli-driven NR0B1 reporter inhibitors, primary screen, A673 cells, NR0B1 luciferase, luminescence, MLPCN library | viability-normalised | inhibition, % at 12.6 µM | hit rate 0.67% among 350,000;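 active = mean inhibition of at least 50% after viability correction, with every replicate also passing that limit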;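 also: firefly luciferase signal divided by Alamar Blue viability fluorescence both relative to DMSO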
# PAX8 inh HTS – inhibitors of PAX8-driven TPO luciferase reporter, primary screen, RMG-I cells, single concentration. SteadyGlo, 24 h. inhibition, % at 12.6 µM. hit rate 1.2% among 360,000. AID 652154, 2013;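 active = mean replicate inhibition at least 60% with every replicate also reaching 60%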;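 also: luciferase light reporting Pax8 driven TPO promoter activity; plate controls were median of neutral control wells for no effect and mitoxantrone controls for full effect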
# MITF TRPM1 inh – inhibitors of MITF-dependent TRPM1 promoter reporter, primary screen, cell-based, SK-MEL-5, single point, luciferase; inhibition, % at 12.5 µM; hit rate 0.83% among 330,000; SK-MEL-5 TRPM1 promoter luciferase, 24 h;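 active = mean inhibition across replicates of 60% or more, whatever share of single replicates reaches that level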
# LMP1 NFkB inh – EBV LMP1-driven NF-kappaB luciferase reporter inhibitors, primary screen, cell-based, luminescence, single point; LMP1-induced NF-kappaB luciferase reporter cells; inhibition, % at 12.5 µM; hit rate 0.69% among 350,000; AID 504558, 2011; in the data active = inhibition above about 41%;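 also: 0% = neutral control wells and 100% = reference inhibitor control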
# Shn3 inh set2 – reduction of Shn3 3'UTR firefly luciferase signal, primary screen, Schnurri-3 inhibitor project, cell-based, Clone20 osteoblasts, set 2. hit rate 0.52% among 360,000. Clone20 osteoblast Shn3 3'UTR firefly luciferase, 24 h. inhibition, % at 12.5 µM;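 active = mean inhibition of at least 75% with every replicate also reaching 75%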;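 also: 0% = median of neutral control wells and 100% = pilot-screen positive control compound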
# LGR2 inh – inhibitors of bursicon-induced LGR2 CRE-luciferase signal, primary screen, cell-based, HEK293, CRE-luciferase reporter, bursicon stimulation; bursicon-stimulated, 4 h; hit rate 0.35% among 380,000; AID 720647, 2013; inhibition, % at 9.99 µM;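 active = drop in luminescence signal, shown as inhibition above about 50% in the replicate tests, limit read from the data, passing the limit was not always enough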;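 also: agonist challenge used bursicon conditioned medium at about half maximal strength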
# The depositor's hits bear a star; x = not tested or not shown.
SMILES,EWS-Fli inh,PAX8 inh HTS,MITF TRPM1 inh,LMP1 NFkB inh,Shn3 inh set2,LGR2 inh
CNC(=O)C[C@@H]1CC[C@@H]2[C@@H](COc3ccc(NC(=O)c4cccc(OC)c4)cc3C(=O)N2C)O1,3,-4,x,x,x,-6
CC(/C=N/NC(=O)c1cc(-c2ccncc2)nc2ccccc12)=C\c1ccco1,x,x,68*,6,13,-1
CC(C)NC(=O)Nc1ccc2c(c1)C(=O)N(C)[C@H]1CC[C@H](CC(=O)NCC(F)(F)F)O[C@H]1CO2,-4,-22,x,x,x,-10
CSc1nc2ccc(NC(=O)c3ccccn3)cc2s1,22,-40,-1,4,-17,71*
Cc1ccc(C(=O)c2c(C)oc3c2C(=O)C(=O)c2ccccc2-3)cc1,x,x,26,46*,96*,x
Cc1ccc(S(=O)(=O)N(C)C[C@@H]2OCCCC[C@H](C)Oc3ccc(N(C)C)cc3C(=O)N([C@H](C)CO)C[C@@H]2C)cc1,-3,-22,x,x,x,20
COc1ccc(N/N=C/c2c(C(=O)O)ccc3ccccc23)cc1,-20,62*,x,69*,93*,-11
COc1ccc(CN(C)C[C@@H]2OCCCC[C@@H](C)Oc3ccc(NC(=O)Nc4c(C)noc4C)cc3C(=O)N([C@@H](C)CO)C[C@H]2C)cc1,-7,-4,x,x,x,1
CC(C)(C)C(=O)Nc1cc2nn(-c3ccccc3)nc2cc1Cl,x,74*,85*,75*,84,x
COc1ccc(C2NCCc3c2[nH]c2ccccc32)cc1COc1ccc(F)cc1 (stereo unspecified),78*,22,22,-10,-28,x
CC1(C)Cc2c(c(N3CCOCC3)nc3sc4c(NCCN)ncnc4c23)CO1,5,-2,70*,-1,-29,-9
O=C(/C=C/c1ccccc1)Nc1cccc(C(=O)O)c1,86*,96*,99*,80*,69,103*
Cc1ccc(C(=O)Nc2ncc([N+](=O)[O-])s2)cc1,76*,87*,63*,68*,81,x
CC(CNC1CCCCC1)OC(=O)c1ccccc1 (stereo unspecified),-6,-14,4,62*,13,22
Cc1ccccc1-c1nc(-c2cccnc2)no1,x,-93,-38,-47,-48,x
C[C@H]1CN([C@@H](C)CO)C(=O)c2c(c3ccccc3n2C)-c2ccccc2CO[C@@H]1CN(C)S(=O)(=O)c1cccc(F)c1,15,102*,x,x,x,26
CC(=O)Nc1ccc(C=NNC(=O)CCCC(=O)NN=Cc2ccc(NC(C)=O)cc2)cc1,-3,7,-5,81*,-14,3
CN(C)c1ccc(-c2ccnc3c2CC(C)(C(=O)NCc2cccs2)O3)cc1 (stereo unspecified),47,13,x,x,21,-4
CCCC#Cc1ccc2c(c1)[C@H]1[C@H](CCN1S(=O)(=O)c1ccc(C)cc1)[C@H](CO)N2C,18,-5,x,x,x,-20
CC(C)Cc1nc2oc3c(NCCCN4CCOCC4)ncnc3c2c2c1CCC2,x,x,10,-3,62,x
O=C(C(=Cc1ccccc1)CN1CCCCC1)c1ccccc1,58*,104*,97*,90*,95*,94*
Nc1ccc(C(=O)N/N=C/c2sc(N3CCOCC3)nc2-c2ccccc2)cc1,x,7,-8,2,-16,-22
C[C@@H]1CN([C@@H](C)CO)C(=O)c2cc(NC(=O)Nc3ccc(F)cc3)ccc2O[C@@H]1CN(C)Cc1ccncc1,1,-8,x,x,x,4
Cc1cccc(-c2ccc([C@H]3[C@@H](CO)N4C(=O)CN(C(=O)Cc5ccccn5)C[C@@H]34)cc2)c1,7,-12,x,x,x,0
CC(C)(C)C(=O)Nc1ccc(NC(=O)c2ccco2)nc1,88*,109*,92*,81*,90*,98*
Cc1ccc2nc(-c3ccc(NC(=O)C4CCCO4)cc3)[nH]c2c1 (stereo unspecified),x,x,10,34,20,60*
Cc1noc(C)c1NC(=O)N(C)C[C@@H]1OCCCC[C@@H](C)Oc2ccc(NS(C)(=O)=O)cc2C(=O)N([C@@H](C)CO)C[C@H]1C,0,5,x,x,x,23
